# Results from the supplement of paper PMC8728848.
# The sample as a whole holds a higher share of the strongest signals than the screen did.
# Key:
# Experiment in all cases: glycan array binding signal (z-score within array); higher = stronger binding
# [1] = test system: Fuc(a1-2)Gal(b1-4)GlcNAc(b1-2)[Fuc(a1-2)Gal(b1-4)GlcNAc(b1-4)]Man(a1-3)[Fuc(a1-2)Gal(b1-4)GlcNAc(b1-2)Man(a1-6)]Man(b1-4)GlcNAc(b1-4)GlcNAc; conditions: glycan notation: IUPAC condensed, linker removed
# Method in brief: (§1)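 Arrays were curated from the Consortium for Functional Glycomics database, 3228 in total, and kept only where the protein sequence was available. Binding is expressed as a within-array Z-score. This score was averaged across arrays of the same protein sequence at different concentrations or buffers and across linkers, and negative values can be read as non-binding.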
# [2] = test system: Fuc(a1-2)Gal(b1-4)GlcNAc(b1-3)GalNAc; conditions: glycan notation: IUPAC condensed, linker removed
# Method in brief: as §1
# [3] = test system: Fuc(a1-2)Gal(b1-4)GlcNAc(b1-3)Gal(b1-4)GlcNAc(b1-2)Man(a1-3)[Fuc(a1-2)Gal(b1-4)GlcNAc(b1-3)Gal(b1-4)GlcNAc(b1-2)Man(a1-6)]Man(b1-4)GlcNAc(b1-4)GlcNAc; conditions: glycan notation: IUPAC condensed, linker removed
# Method in brief: as §1
# Fuc(a1-2)Gal(b1-4)GlcNAc = conditions: glycan notation: IUPAC condensed, linker removed
# Method in brief: as §1
# [4] = test system: Fuc(a1-2)Gal(b1-4)GlcNAc(b1-3)[Fuc(a1-2)Gal(b1-4)GlcNAc(b1-6)]GalNAc; conditions: glycan notation: IUPAC condensed, linker removed
# Method in brief: as §1
# [5] = test system: Fuc(a1-2)Gal(b1-4)GlcNAc(b1-2)Man; conditions: glycan notation: IUPAC condensed, linker removed
# Method in brief: as §1
# [6] = test system: Fuc(a1-2)Gal(b1-4)GlcNAc(b1-3)Gal(b1-4)GlcNAc(b1-3)Gal(b1-4)GlcNAc; conditions: glycan notation: IUPAC condensed, linker removed; mutation: R125K
# Method in brief: as §1
# [7] = test system: Fuc(a1-2)Gal(b1-4)GlcNAc(b1-3)Gal(b1-4)GlcNAc; conditions: glycan notation: IUPAC condensed, linker removed; mutation: R125K
# Method in brief: as §1
# [8] = test system: Fuc(a1-2)Gal(b1-4)GlcNAc(b1-3)[Fuc(a1-3)[Gal(b1-4)]GlcNAc(b1-6)]Gal(b1-4)Glc; conditions: glycan notation: IUPAC condensed, linker removed
# Method in brief: as §1
# [9] = test system: Fuc(a1-2)Gal(b1-4)GlcNAc(b1-6)GalNAc; conditions: glycan notation: IUPAC condensed, linker removed
# Method in brief: as §1
# CHI3L1 (Homo sapiens), P36222, sequence (P36222 whole entry): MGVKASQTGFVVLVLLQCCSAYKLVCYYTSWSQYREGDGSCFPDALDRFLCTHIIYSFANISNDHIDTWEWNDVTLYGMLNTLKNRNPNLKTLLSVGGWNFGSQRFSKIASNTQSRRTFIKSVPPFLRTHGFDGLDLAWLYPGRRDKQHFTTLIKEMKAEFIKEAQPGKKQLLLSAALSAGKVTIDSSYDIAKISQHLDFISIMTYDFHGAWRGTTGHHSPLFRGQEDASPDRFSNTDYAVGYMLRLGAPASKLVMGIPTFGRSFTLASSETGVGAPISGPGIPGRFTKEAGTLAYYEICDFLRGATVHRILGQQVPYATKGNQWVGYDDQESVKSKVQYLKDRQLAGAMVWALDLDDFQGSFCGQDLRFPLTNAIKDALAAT
# Neurocan (Homo sapiens), O14594, sequence (O14594 other isoform, or with tags, fused parts or gaps): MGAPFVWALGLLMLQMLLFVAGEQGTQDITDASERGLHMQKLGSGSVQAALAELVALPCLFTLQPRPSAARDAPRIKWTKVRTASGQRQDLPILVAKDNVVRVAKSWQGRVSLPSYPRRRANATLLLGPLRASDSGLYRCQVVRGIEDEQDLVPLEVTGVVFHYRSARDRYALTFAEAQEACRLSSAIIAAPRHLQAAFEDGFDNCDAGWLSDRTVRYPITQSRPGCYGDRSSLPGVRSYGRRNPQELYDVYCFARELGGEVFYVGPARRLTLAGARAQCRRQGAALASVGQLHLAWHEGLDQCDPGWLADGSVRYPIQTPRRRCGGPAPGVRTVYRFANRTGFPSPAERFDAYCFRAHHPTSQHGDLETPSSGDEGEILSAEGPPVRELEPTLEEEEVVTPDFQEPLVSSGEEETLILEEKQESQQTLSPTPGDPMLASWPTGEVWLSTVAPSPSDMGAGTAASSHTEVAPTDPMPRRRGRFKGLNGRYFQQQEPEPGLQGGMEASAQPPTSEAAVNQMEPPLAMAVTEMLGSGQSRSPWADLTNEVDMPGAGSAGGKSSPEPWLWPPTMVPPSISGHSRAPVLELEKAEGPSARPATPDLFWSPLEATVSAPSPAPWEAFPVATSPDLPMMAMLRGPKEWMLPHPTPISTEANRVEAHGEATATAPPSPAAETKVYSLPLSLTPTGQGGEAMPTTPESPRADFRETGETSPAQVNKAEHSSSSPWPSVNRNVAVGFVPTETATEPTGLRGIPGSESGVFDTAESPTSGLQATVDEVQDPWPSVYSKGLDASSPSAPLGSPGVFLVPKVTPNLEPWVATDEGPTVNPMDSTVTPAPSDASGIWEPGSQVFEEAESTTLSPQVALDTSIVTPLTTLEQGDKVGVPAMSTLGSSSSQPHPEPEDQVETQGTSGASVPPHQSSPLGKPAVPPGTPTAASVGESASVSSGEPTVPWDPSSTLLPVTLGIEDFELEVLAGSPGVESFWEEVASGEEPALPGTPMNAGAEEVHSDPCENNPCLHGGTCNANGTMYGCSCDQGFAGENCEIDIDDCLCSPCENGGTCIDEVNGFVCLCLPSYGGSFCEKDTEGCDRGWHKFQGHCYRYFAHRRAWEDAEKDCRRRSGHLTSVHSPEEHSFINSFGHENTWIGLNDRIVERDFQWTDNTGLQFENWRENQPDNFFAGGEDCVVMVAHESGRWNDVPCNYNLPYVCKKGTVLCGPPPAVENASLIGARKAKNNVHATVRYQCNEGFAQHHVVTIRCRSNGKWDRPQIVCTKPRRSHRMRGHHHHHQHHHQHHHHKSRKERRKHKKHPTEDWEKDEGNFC
# PILRb (Mus musculus), Q2YSF2, sequence (Q2YSF2 entry or part of it): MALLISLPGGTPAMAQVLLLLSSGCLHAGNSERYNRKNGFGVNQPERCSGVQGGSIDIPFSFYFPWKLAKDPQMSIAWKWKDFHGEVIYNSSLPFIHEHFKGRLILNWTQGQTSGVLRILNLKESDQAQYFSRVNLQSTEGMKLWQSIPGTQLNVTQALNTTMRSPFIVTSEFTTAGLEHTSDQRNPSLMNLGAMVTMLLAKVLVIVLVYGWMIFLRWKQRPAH
substance,measurement,setting,value
"Neurocan (Homo sapiens), O14594",glycan array binding signal (z-score),[1],0.982
"PILRb (Mus musculus), Q2YSF2",glycan array binding signal (z-score),[2],-0.066
MpAFP RI GFP (Marinomonas primoryensis),glycan array binding signal (z-score),[3],1.06
"HARE (Homo sapiens), Q8WWQ8",glycan array binding signal (z-score),Fuc(a1-2)Gal(b1-4)GlcNAc,2.62
"CHI3L1 (Homo sapiens), P36222",glycan array binding signal (z-score),[4],-0.129
"Siglec-8 (Homo sapiens), Q9NYZ4",glycan array binding signal (z-score),[5],-0.065
same,glycan array binding signal (z-score),[6],-0.32
same,glycan array binding signal (z-score),[7],-0.565
same,glycan array binding signal (z-score),[8],-0.102
same,glycan array binding signal (z-score),[9],0.139
same,glycan array binding signal (z-score),Fuc(a1-2)Gal(b1-4)GlcNAc; mutation: R125K,-0.001
